Data: PubChem BioAssay
Activity calls are given as the source filed them. Unless noted, the rule behind the calls is not given here.

Columns and labels:
[1] = resazurin metabolic signal in HepG2 cells – cell-based, resazurin fluorescence, 24 h, PK04 Diversity Set, profiling panel (AID 1172); conditions: HepG2 viability, higher = more signal; note: test concentration not given here
[2] = budding yeast growth changes without added modifier – OD600, strain BY4716, 24 h, basal condition, primary screen (AID 1173); conditions: S. cerevisiae BY4716 growth, OD600, 24 h; higher = more signal, called active from +8 up or from −8 down
[3] = viability profiling in MM1S myeloma cells – cell-based, resazurin fluorescence, basal, 24 h, PK04 Diversity Set, profiling panel (AID 1174); conditions: higher = more signal, called active from +8 up or from −8 down;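 note: MM1S multiple myeloma cell line; test concentration not given here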
[4] = molecular target: Dihydroorotate dehydrogenase (quinone), mitochondrial (Plasmodium falciparum (isolate 3D7)) (UniProt Q08210); experiment: inhibition of P. falciparum DHODH – biochemical, C-terminal His tag, absorbance 600 nm, primary screen (AID 1175); conditions: PfDHODH enzyme, DCIP absorbance 600 nm; higher = more signal, called active from +8 up or from −8 down;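 note: recombinant parasite enzyme with a five histidine tag at its C terminus; test concentration not given here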
Dihydroorotate dehydrogenase (quinone), mitochondrial (Plasmodium falciparum (isolate 3D7)), sequence (Q08210 whole entry, looked up): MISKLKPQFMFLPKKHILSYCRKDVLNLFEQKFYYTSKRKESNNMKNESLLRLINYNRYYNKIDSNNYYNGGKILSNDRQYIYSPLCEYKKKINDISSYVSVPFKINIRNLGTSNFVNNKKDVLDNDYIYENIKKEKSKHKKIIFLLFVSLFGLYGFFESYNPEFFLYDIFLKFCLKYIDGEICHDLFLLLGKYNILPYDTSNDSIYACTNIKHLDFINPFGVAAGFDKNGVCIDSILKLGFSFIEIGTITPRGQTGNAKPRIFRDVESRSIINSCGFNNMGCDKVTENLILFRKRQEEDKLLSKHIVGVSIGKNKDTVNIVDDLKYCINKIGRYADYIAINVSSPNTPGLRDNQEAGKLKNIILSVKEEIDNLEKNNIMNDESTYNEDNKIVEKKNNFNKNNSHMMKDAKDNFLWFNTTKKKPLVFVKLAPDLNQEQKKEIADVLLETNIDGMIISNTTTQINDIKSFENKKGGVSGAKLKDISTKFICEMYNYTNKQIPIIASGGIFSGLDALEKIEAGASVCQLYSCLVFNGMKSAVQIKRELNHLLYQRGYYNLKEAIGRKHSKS

[5] = inhibition of PAO1 biofilm formation – strain PAO1, LB-PBS medium, absorbance 600 nm, primary screen (AID 1176); note: test concentration not given here; conditions: P. aeruginosa PAO1 growth/biofilm, A600, 12 h; higher = more signal
[6] = growth modulation of vineyard yeast isolate – strain RM11-1a, OD600, basal, 24 h, primary screen (AID 1177);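 note: cultures grown under basal conditions with no added stressor; test concentration not given here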; conditions: S. cerevisiae RM11-1a growth, OD600, 24 h; higher = more signal, called active from +8 up or from −8 down
[7] = growth of efflux-deficient E. coli DRC39 – strain DRC39, OD650, 24 h, E. coli filamentation inducers, primary screen (AID 1178);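 note: growth measured as culture turbidity by optical density at 650 nm; test concentration not given here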; conditions: E. coli DRC39 acrAB, higher = more signal, called active from +8 up or from −8 down
[8] = growth of efflux-deficient E. coli DRC39 – strain DRC39, OD650, 48 h, E. coli filamentation inducers, primary screen (AID 1179);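 note: screen aims at cell division blockers that make cells filament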; conditions: E. coli DRC39 delta-acrAB growth, higher = more signal, called active from +8 up or from −8 down
[9] = viability profiling in RPMI8226 myeloma cells – cell-based, resazurin fluorescence, basal, 24 h, PK04 Diversity Set, profiling panel (AID 1180); conditions: higher = more signal;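 note: RPMI8826 multiple myeloma cell line at 5000 cells per well; test concentration not given here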
[10] = molecular target: E3 ubiquitin-protein ligase XIAP (Homo sapiens) (UniProt P98170); experiment: small molecules binding XIAP protein – biophysical, small-molecule microarray, fluorescence 635 nm, primary screen (AID 1181); conditions: higher = more signal;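 note: score merges 667 nm emission and signal to noise over triplicate slides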
E3 ubiquitin-protein ligase XIAP (Homo sapiens), sequence (P98170 whole entry, looked up): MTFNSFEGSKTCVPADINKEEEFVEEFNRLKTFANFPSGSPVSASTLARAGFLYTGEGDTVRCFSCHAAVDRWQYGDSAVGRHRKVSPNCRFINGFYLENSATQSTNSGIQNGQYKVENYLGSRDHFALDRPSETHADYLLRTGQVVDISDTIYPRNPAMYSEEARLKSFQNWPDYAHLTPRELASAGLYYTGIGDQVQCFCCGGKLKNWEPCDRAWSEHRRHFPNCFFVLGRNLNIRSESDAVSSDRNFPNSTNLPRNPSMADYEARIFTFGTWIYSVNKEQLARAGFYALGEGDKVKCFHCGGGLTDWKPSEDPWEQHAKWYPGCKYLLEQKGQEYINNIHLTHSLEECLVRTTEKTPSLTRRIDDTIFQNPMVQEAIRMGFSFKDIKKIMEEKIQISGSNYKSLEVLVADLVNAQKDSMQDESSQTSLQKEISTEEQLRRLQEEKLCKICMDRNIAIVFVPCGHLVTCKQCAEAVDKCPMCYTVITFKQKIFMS

| SMILES | z-score [1] | z-score [2] | z-score [3] | composite z-score [4] | z-score [5] | z-score [6] | z-score [7] | z-score [8] | z-score [9] | composite z-score [10] |
| --- | --- | --- | --- | --- | --- | --- | --- | --- | --- | --- |
| CC[C@@H]1C=C(C(=O)O)[C@H](c2ccccc2)N1S(=O)(=O)c1ccc(C)cc1 | -0.791 | 0.34 (inactive) | -1.17 (inactive) | -0.95 (inactive) | 0.16 (inactive) | -1.02 (inactive) | -0.666 (inactive) | -0.135 (inactive) | -1.54 | -0.0663 |
| CCOC(=O)C[C@H]1[C@H](OC(=O)c2cc3ccccc3oc2=O)[C@@H](NC(=O)c2ccccc2)c2cc(OCCCO)ccc2N1C(=O)c1ccccc1 | -1.3 | -1.89 (inactive) | 0.741 (inactive) | -3.31 (inactive) | -1.02 (inactive) | -0.0038 (inactive) | -0.397 (inactive) | -0.869 (inactive) | -0.171 | -0.0559 |
| COc1ccc([Si](C)(C)[C@@H]2[C@@H](CC(=O)N3CCC[C@H]3CO)O[C@]3(C(=O)N(Cc4cccc(N5C(=O)COc6ccccc65)c4)c4ccccc43)[C@H]2C)cc1 | -1.58 | 0.107 (inactive) | -3.43 (inactive) | -1.54 (inactive) | 0.425 (inactive) | 0.0195 (inactive) | 0.719 (inactive) | 0.374 (inactive) | -5.39 | -0.102 |
| O=C(O)[C@@H]1[C@@H]2C(=O)N(c3ccccc3)C(=O)[C@@H]2C[C@@H]1Sc1ccccc1 | -0.303 | 0.308 (inactive) | -0.832 (inactive) | 1.2 (inactive) | 0.546 (inactive) | 1.48 (inactive) | -0.719 (inactive) | -1.3 (inactive) | -1.09 | -0.0907 |
| COC(=O)c1c(CC[C@@H](CO)NC(=O)N[C@@H](C)Cn2cc(-c3ccccn3)nn2)oc(C(C)=O)c1C(=O)OC | -0.962 | -0.369 (inactive) | 0.0168 (inactive) | -2.74 (inactive) | -0.109 (inactive) | -0.37 (inactive) | -0.207 (inactive) | -0.605 (inactive) | -0.921 | 0.0808 |
| CC(C)=C1C(=O)C(c2ccccc2)=C2CN3C(=O)N(CCc4ccccc4)C(=O)[C@]3(Cc3ccc(C(F)(F)F)cc3)[C@H]21 | -1.09 | 0.908 (inactive) | -1.32 (inactive) | -0.29 (inactive) | 0.799 (inactive) | 0.12 (inactive) | -0.943 (inactive) | -0.633 (inactive) | -1.19 | -0.213 |
| C=CC[C@@H](OC(=O)Nc1ccc(OC)cc1)c1ccc(O)c(F)c1 | -1.33 | -16.3 (active) | -1.32 (inactive) | -2.55 (inactive) | 0.79 (inactive) | -22 (active) | 0.924 (inactive) | 0.41 (inactive) | -0.895 | -0.0441 |
| COC(=O)c1c(CC[C@@H](CO)NC(=O)N2CCC[C@H]2Cn2cc(C3(O)CCCCC3)nn2)oc(C(C)=O)c1C(=O)OC | -0.089 | -0.212 (inactive) | -0.66 (inactive) | -0.0366 (inactive) | -0.546 (inactive) | -0.37 (inactive) | 0.294 (inactive) | -0.0642 (inactive) | -0.302 | -0.0448 |
| CC(C)C[C@@H]1NC(=O)[C@@H]2C[C@H](C(=O)NCCCCCCN)[C@H](c3cccc(OCCO)c3)N2C1=O | -0.821 | -0.568 (inactive) | 0.542 (inactive) | 1.05 (inactive) | 0.379 (inactive) | 0.473 (inactive) | -0.0795 (inactive) | -0.74 (inactive) | -0.0399 | 0.0264 |
| CCCC[C@@H](O)C1=C(COc2ccccc2)C[C@H]2C(=O)N(Cc3ccccc3)C(=O)[C@H]2[C@H]1CO | -0.78 | -1.66 (inactive) | -0.857 (inactive) | -4.48 (inactive) | -0.508 (inactive) | 0.743 (inactive) | -0.0552 (inactive) | 0.218 (inactive) | -0.301 | -0.0118 |
| C[N+](C)(C)CCCC[C@@H]1NC(=O)[C@@H]2C[C@H](C(=O)NCCCCCCN)[C@H](c3cccc(OCCO)c3)N2C1=O | -0.418 | -0.22 (inactive) | -0.0181 (inactive) | 0.441 (inactive) | -0.117 (inactive) | -0.0966 (inactive) | 0.342 (inactive) | 0.743 (inactive) | -1.3 | 0.215 |
| COCCOC(=O)N1C(=O)[C@@]2(c3cc(C#CCCO)ccc31)[C@H](c1ccc(OCCO)cc1)N1[C@H](c3ccccc3)[C@H](c3ccccc3)OC(=O)[C@H]1[C@@H]2C(=O)Nc1nc2ccccc2s1 | 0.32 | 1.9 (inactive) | -0.344 (inactive) | -0.719 (inactive) | 1.56 (inactive) | 2.38 (inactive) | -0.0627 (inactive) | 0.0759 (inactive) | -0.687 | -0.124 |
| C=CCN1Cc2ccccc2[C@@H]2OC(c3ccc(OCCCO)cc3)=N[C@]2(CC=C)C1=O | 0.151 | -1.94 (inactive) | 0.0504 (inactive) | -0.0817 (inactive) | 0.314 (inactive) | -0.0316 (inactive) | 0.997 (inactive) | 0.64 (inactive) | -0.747 | 0.247 |
| COC(=O)[C@@]1(Cc2ccc(F)cc2)[C@H]2c3cc(C(=O)N(C)C)n(CCc4ccc(OC)c(Br)c4)c3C[C@H]2CN1C(=O)c1ccccc1 | -1.73 | 0.233 (inactive) | -8.44 (active) | -3.85 (inactive) | 2.7 (inactive) | 0.399 (inactive) | -0.893 (inactive) | -1.49 (inactive) | -5.69 | -0.337 |
| COc1ccc(C#Cc2ccc3c(c2)[C@]2(C(=O)N3)[C@H](C(=O)O)[C@H]3C(=O)O[C@H](c4ccccc4)[C@H](c4ccccc4)N3[C@@H]2c2ccc(O)cc2)cc1 | -0.704 | -1.07 (inactive) | 0.239 (inactive) | -4.06 (inactive) | 0.381 (inactive) | 0.128 (inactive) | -0.0897 (inactive) | -0.94 (inactive) | -0.152 | -0.209 |
| CCCCCC1=C2CNC(C)(C(=O)OC)C=C2C(C)C1=O (stereo not given) | -0.901 | 2.3 (inactive) | -1.59 (inactive) | -0.455 (inactive) | 1.06 (inactive) | 1.18 (inactive) | -0.814 (inactive) | -0.193 (inactive) | -1.66 | 0.152 |
| CC(=O)N1CC2(CC2)CC1c1ccccc1 (stereo not given) | -0.603 | 1.12 (inactive) | -1.89 (inactive) | -0.448 (inactive) | 0.535 (inactive) | 0.0303 (inactive) | -0.88 (inactive) | -0.206 (inactive) | -1.36 | 0.0116 |
| C=CCNC(=O)[C@@H]1[C@H]2C(=O)O[C@H](c3ccccc3)[C@H](c3ccccc3)N2[C@H](c2ccccc2OCCO)[C@@]12C(=O)Nc1ccc(C#CCCO)cc12 | 0.282 | 0.634 (inactive) | 0.373 (inactive) | 1.22 (inactive) | 4.62 (inactive) | 1.96 (inactive) | -1.09 (inactive) | -2.17 (inactive) | -0.315 | 0.0461 |
| C=C(C(=O)CC[C@H](OC(=O)c1ccccc1-c1ccccc1C(=O)O)c1cccc(OCCO)c1)C(C)C | -0.862 | -0.907 (inactive) | -0.69 (inactive) | -0.23 (inactive) | 0.804 (inactive) | -0.427 (inactive) | -1.08 (inactive) | -1.03 (inactive) | -0.69 | 0.0617 |
| CC1CC/C=C\[C@H]2OC34C=CCN(c5ccc6ccccc6c5)C(=O)[C@H]3N(CCCO)C(=O)[C@@H]4C2C(=O)O1 (stereo not given in full) | -0.829 | 0.723 (inactive) | -0.644 (inactive) | 0.676 (inactive) | -0.829 (inactive) | 0.822 (inactive) | -0.587 (inactive) | -0.723 (inactive) | 0.0719 | 0.275 |
| CCOC(=O)C[C@H]1[C@H](OC(=O)Cc2ccc3c(c2)OCO3)[C@@H](NC(=O)C2CCCCC2)c2cc(OCCCO)ccc2N1C(=O)c1ccccc1 | -0.215 | 0.149 (inactive) | 0.327 (inactive) | 0.108 (inactive) | 0.407 (inactive) | 0.0834 (inactive) | 1.39 (inactive) | 1.37 (inactive) | 0.3 | -0.173 |
| COc1ccc([Si](C)(C)[C@@H]2[C@@H](CCO)O[C@]3(C(=O)N(Cc4ccccc4)c4ccc(N5CCOC5=O)cc43)[C@H]2C)cc1 | -1.13 | 1.81 (inactive) | -2.51 (inactive) | -0.981 (inactive) | 0.933 (inactive) | 4.01 (inactive) | -0.957 (inactive) | -0.978 (inactive) | -2.79 | 0.0605 |
